Inconclusive results are not listed. A call without a number means that no potency is given here. The source made the active and inactive calls. Calls follow the shape of the dose curve; as a rule, active = well fitted curve in the direction sought with a large enough effect; inconclusive = small, poorly fitted or top-dose-only effect, or another doubt; inactive = no such curve, though single readings can be large; an effect the other way counts as inactive or inconclusive.
What was measured:
[1] = qHTS of pediatric cancer cell lines to identify multiple opportunities for drug repurposing: Primary screen for U-2 OS cells (AID 1347096); also: nearly all actives have a fitted effect of over 50% in size; also: potency is read from the fitted curve at half-maximal effect
Summary of the method: (§1)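 Cells (500-1,000/well) rested 5 h, then received compounds for 48 h; metabolically active cells were measured by CellTiter-Glo luminescence. Final concentrations spanned up to 46 µM (MIPE, 11-point) or 0.59 nM-46 µM (NPC, 8-point) in primary screens, 11-point in follow-ups.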

[2] = qHTS of pediatric cancer cell lines to identify multiple opportunities for drug repurposing: Primary screen for Saos-2 cells (AID 1347097); also: nearly all actives have a fitted effect of over 40% in size; also: potency is read from the fitted curve at half-maximal effect
Summary of the method: (§2)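 Viability was measured as metabolically active cells after 48 hours of treatment, read by CellTiter-Glo luminescence. Compounds were tested at multiple final concentrations, giving concentration-response curves.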

[3] = qHTS of pediatric cancer cell lines to identify multiple opportunities for drug repurposing: Primary screen for OHS-50 cells (AID 1347103); also: nearly all actives have a fitted effect of over 40% in size; also: potency is read from the fitted curve at half-maximal effect
Summary of the method: as §1

[4] = qHTS of pediatric cancer cell lines to identify multiple opportunities for drug repurposing: Primary screen for RD cells (AID 1347104); also: nearly all actives have a fitted effect of over 55% in size; also: potency is read from the fitted curve at half-maximal effect
Summary of the method: as §2

[5] = qHTS of pediatric cancer cell lines to identify multiple opportunities for drug repurposing: Primary screen for MG 63 (6-TG R) cells (AID 1347105); also: nearly all actives have a fitted effect of over 50% in size; also: potency is read from the fitted curve at half-maximal effect
Summary of the method: as §2

[6] = qHTS of pediatric cancer cell lines to identify multiple opportunities for drug repurposing: Primary screen for control Hh wild type fibroblast cells (AID 1347106);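 also: series mostly up to about 46 µM; a drop in luminescence marks cytotoxicity and a rise apparent proliferation; nearly all actives have a fitted effect of over 55% in size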
Summary of the method: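 Viability after 48 h compound treatment at 37C, 500-1,000 cells/well, read as ATP luminescence with CellTiter-Glo. Primary screens used 11-point (MIPE, 0.78 nM-46 µM) or 8-point (NPC, 0.59 nM-46 µM) final concentrations; follow-up screens used 11-point dilutions.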

[7] = qHTS of pediatric cancer cell lines to identify multiple opportunities for drug repurposing: Primary screen for Rh30 cells (AID 1347107); also: series mostly up to about 46 µM; nearly all actives have a fitted effect of over 75% in size
Summary of the method: as §1

[8] = qHTS of pediatric cancer cell lines to identify multiple opportunities for drug repurposing: Primary screen for BT-37 cells (AID 1347094); also: potency is read from the fitted curve at half-maximal effect
Summary of the method: as §2

[9] = qHTS of pediatric cancer cell lines to identify multiple opportunities for drug repurposing: Primary screen for NB-EBc1 cells (AID 1347095); also: potency is read from the fitted curve at half-maximal effect
Summary of the method: as §2

[10] = qHTS of pediatric cancer cell lines to identify multiple opportunities for drug repurposing: Primary screen for SK-N-SH cells (AID 1347098); also: nearly all actives have a fitted effect of over 65% in size; also: potency is read from the fitted curve at half-maximal effect
Summary of the method: as §1

[11] = qHTS of pediatric cancer cell lines to identify multiple opportunities for drug repurposing: Primary screen for LAN-5 cells (AID 1347100); also: potency is read from the fitted curve at half-maximal effect
Summary of the method: as §1

[12] = qHTS of pediatric cancer cell lines to identify multiple opportunities for drug repurposing: Primary screen for BT-12 cells (AID 1347101); also: nearly all actives have a fitted effect of over 25% in size
Summary of the method: as §1

[13] = qHTS of pediatric cancer cell lines to identify multiple opportunities for drug repurposing: Primary screen for Rh18 cells (AID 1347102); also: nearly all actives have a fitted effect of over 65% in size
Summary of the method: as §1

[14] = qHTS of pediatric cancer cell lines to identify multiple opportunities for drug repurposing: Primary screen for Rh41 cells (AID 1347108);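 also: series mostly up to about 46 µM; luminescence drop marks cytotoxic hits; nearly all actives have a fitted effect of over 70% in size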
Summary of the method: as §2

[15] = qHTS of pediatric cancer cell lines to identify multiple opportunities for drug repurposing: Primary screen for NB1643 cells (AID 1347099); also: nearly all actives have a fitted effect of over 50% in size
Summary of the method: as §2

SMILES	Potency [1]	Potency [2]	Potency [3]	Potency [4]	Potency [5]	outcome [6]	outcome [7]	Potency [8]	Potency [9]	Potency [10]	Potency [11]	Potency [12]	Potency [13]	Potency [14]	Potency [15]
Cc1c(O)cccc1C(=O)N[C@@H](CSc1ccccc1)[C@H](O)CN1C[C@H]2CCCC[C@H]2C[C@H]1C(=O)NC(C)(C)C	21.1 µM (active)	26.6 µM (active)	24.6 µM (active)	23.7 µM (active)	26.6 µM (active)	inactive	inactive								
CC(=O)OCC(=O)[C@@]1(O)CC[C@H]2[C@@H]3CCC4=CC(=O)CC[C@]4(C)[C@H]3C(=O)C[C@@]21C	inactive			inactive	inactive	inactive	inactive	inactive	inactive	inactive	inactive	inactive	inactive	inactive	
CN1CCN(C2Cc3ccccc3Sc3ccc(Cl)cc32)CC1 (stereo unspecified)						inactive	inactive			21.7 µM (active)	9.44 µM (active)				
CC(O)COc1ccccc1 (stereo unspecified)	inactive		inactive	inactive	inactive	inactive	inactive		inactive	inactive		inactive			
NC(=O)N/N=C/c1ccc([N+](=O)[O-])o1	inactive	inactive	inactive	inactive	inactive	inactive	inactive		inactive	inactive	inactive		inactive	inactive	inactive
CC(CN(C)C)CN1c2ccccc2CCc2ccccc21 (stereo unspecified)	inactive		17.4 µM (active)		inactive	inactive	inactive		inactive		inactive			inactive	inactive
CCN(CC)CCCC(C)Nc1c2ccc(Cl)cc2nc2ccc(OC)cc12 (stereo unspecified)	inactive		17.4 µM (active)	23.7 µM (active)		inactive		27.6 µM (active)	15 µM (active)	5.45 µM (active)					
